# Experimental data as given in PubChem BioAssay (NCATS).
# Inconclusive results are not listed. Active and inactive are the calls of the source. The call rests on the fitted dose curve; in most records, active means well fitted curve in the direction sought with a large enough effect; inconclusive means small, poorly fitted or top-dose-only effect, or another doubt; inactive means no such curve, though single readings can be large; an effect the other way counts as inactive or inconclusive.
# Biological target: Phospholipid hydroperoxide glutathione peroxidase GPX4 (Homo sapiens) (UniProt P36969)
# Experiment: Primary qHTS Assay for Inhibitors of Recombinant Selenoprotein Glutathione Peroxidase 4 (GPX4) (AID 1845192); further: nearly all actives have a fitted effect of over 65% in size; on activity change, negative = inhibition: on the % scale 0 is the no-effect control and ±100 the full control effect
# Conditions: recombinant GPX4, GR-coupled NADPH fluorescence, 15 min; series mostly up to 50 µM; activity change, negative = inhibition: at the top concentration
# In short: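 GR-coupled assay: recombinant GPX4 preincubated 30 min with compound at room temperature; final 200 nM GPX4, 1 mM GSH, 0.5 mM cumene hydroperoxide, 0.5 mM NADPH, 100 nM GR, 0.01% BSA, pH 7.5 Tris. NADPH fluorescence (340/450 nm) read at 0 and 15 min.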
# Chain of Phospholipid hydroperoxide glutathione peroxidase GPX4 (Homo sapiens) (P36969 whole entry, looked up): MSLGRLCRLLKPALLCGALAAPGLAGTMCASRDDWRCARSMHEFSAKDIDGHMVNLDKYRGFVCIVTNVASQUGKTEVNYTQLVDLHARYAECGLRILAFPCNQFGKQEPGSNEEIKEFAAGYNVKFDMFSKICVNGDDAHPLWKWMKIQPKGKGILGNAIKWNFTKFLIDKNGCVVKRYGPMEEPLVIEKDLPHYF
SMILES,"activity change, negative = inhibition",outcome
OC1(c2ccc(Cl)c(C(F)(F)F)c2)CCN(CCCC(c2ccc(F)cc2)c2ccc(F)cc2)CC1,-11.5% (inactive),–
CC[N+](CC)(CC)CCOC(=O)C(C1CCCC1)C1CCCC1,-38.1% (inactive),–
CC(=O)OCC(=O)Nc1cc(C#N)cc(NC(=O)COC(C)=O)c1Cl,-5.61% (inactive),–
O=C1CC[C@H](C(=O)N2CCCCC2)N1,2.78% (inactive),–
O=C1[C@@H]2[C@H]3CC[C@H](C3)[C@@H]2C(=O)N1CCCCN1CCN(c2ncccn2)CC1,2.77% (inactive),–
CCNC(=O)NCCCOc1cccc(CN2CCCCC2)c1,–,inactive
CC(=O)O[C@@H]1C(=O)O[C@@H]2[C@H]1OC(=O)[C@@H]2OC(C)=O,-14.1% (inactive),–
CN1[C@@H]2CC[C@H]1CC(NC(=O)n1c(=O)[nH]c3ccccc31)C2 (stereo not given in full),-9.2% (inactive),–
CCCCNc1ccc(C(=O)OCCN(CC)CC)cc1,–,inactive
CC(=O)Nc1ccn(C2COC(COC(=O)c3ccccc3)O2)c(=O)n1 (stereo not given),-5.79% (inactive),–
O=C(NN1CCCC1)NS(=O)(=O)c1ccc(Cl)cc1,-1.56% (inactive),–
CCN1C(=O)c2ccccc2C1Nc1ccc(OCCN2CCCCC2)cc1 (stereo not given),1.87% (inactive),–
O=C(O)Cc1ccccc1Oc1ccc(Cl)cc1Cl,1.31% (inactive),–
O=C(O)[C@H](O)[C@@H](O)[C@H](O[C@@H]1O[C@H](CO)[C@H](O)[C@H](O)[C@H]1O)[C@H](O)CO,-6.67% (inactive),–
Nc1ncnc2nc[nH]c12,–,inactive
COc1cc(NS(=O)(=O)c2ccc(N)cc2)nc(C)n1,–,inactive
CN1CCC(N(Cc2cccs2)c2ccccc2)CC1,-15.5% (inactive),–
CC1CN(c2cc3c(cc2F)c(=O)c(C(=O)O)cn3-c2ccc(F)cc2F)CCN1 (stereo not given),-26.7% (inactive),–
C=CCOc1cc(Cl)ccc1C(=O)NCCN(CC)CC,2.77% (inactive),–
CC(C(O)c1ccccc1)N(C)CCOC(c1ccccc1)c1ccccc1 (stereo not given),–,inactive

# Biological target: Luciferin 4-monooxygenase (Photinus pyralis) (UniProt P08659)
# Experiment: Primary firefly luciferase (FLuc) qHTS assay for identification of artifact compounds. (AID 1845220);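 further: plate controls were DMSO vehicle for no effect and no enzyme for full effect; nearly all actives have a fitted effect of over 60% in size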
# Conditions: purified firefly luciferase, luminescence, 5 min; series mostly up to 54.1 µM; activity change, negative = inhibition: at the top concentration
# In short: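 D-luciferin and ATP (10 uM each, final) in Tris acetate buffer pH 7.6 were incubated with compounds for 15 min at room temperature. The reaction was started with 10 nM Photinus pyralis luciferase and luminescence read after 5 min. Percent inhibition was fitted to a 4-parameter Hill equation.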
row,SMILES,"activity change, negative = inhibition"
1,Nc1c(NC/C=C\COc2cc(CN3CCCCC3)ccn2)c(=O)c1=O,-7.78% (inactive)
2,CCCCCOc1ccc(C2SC(=O)NC2=O)cc1OCC (stereo not given),-9.07% (inactive)
3,CC1CN(c2cc3c(cc2F)c(=O)c(C(=O)O)cn3-c2ccc(F)cc2F)CCN1 (stereo not given),-8.55% (inactive)

# System: not listed separately
# Experiment: Primary fluorescence-based thiol-reactive (MSTI) qHTS assay for identification of artifact compounds. (AID 1845221);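 further: thiol-reactive compounds lower the probe fluorescence signal; nearly all actives have a fitted effect of over 65% in size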
# Conditions: MSTI thiol-reactivity probe, 1 h; series mostly up to 53.8 µM; activity change, negative = thiol reactive: at the top concentration
# In short: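 Compounds were incubated 1 h at room temperature in the dark with the MSTI probe (4 uM) in PBS pH 7.4, 2% DMSO. Signals were normalized between Acetyl-MSTI and MSTI.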
row,SMILES,"activity change, negative = thiol reactive"
1,CC1c2ccccc2CN1NC(=O)c1ccc(Cl)c(S(N)(=O)=O)c1 (stereo not given),46.2% (inactive)
2,CC[N+]1(CC)CCC(=C(c2ccccc2)c2ccccc2)C1C (stereo not given),11.7% (inactive)
3,Nc1c(NC/C=C\COc2cc(CN3CCCCC3)ccn2)c(=O)c1=O,3.66% (inactive)
4,C[C@H](CN1CCCC1)C(=O)c1ccc(C(F)(F)F)cc1,3.26% (inactive)
5,CCCCCOc1ccc(C2SC(=O)NC2=O)cc1OCC (stereo not given),149% (inactive)
6,CO[C@]1(NC(=O)CSC(F)F)C(=O)N2C(C(=O)O)=C(CSc3nnnn3CCO)CO[C@H]21,-2.92% (inactive)
7,CCCN(CCC)C(=O)C(CCC(=O)OCCCN1CCN(CCOC(=O)Cc2c(C)n(C(=O)c3ccc(Cl)cc3)c3ccc(OC)cc23)CC1)NC(=O)c1ccccc1 (stereo not given),-29.6% (inactive)
8,CCN(CC)CCOc1ccc(/C(=C(\Cl)c2ccccc2)c2ccccc2)cc1,-26.4% (inactive)
9,COc1cc(C(=O)OC(COCCC(C)C)CN2CCOCC2)cc(OC)c1OC (stereo not given),32.3% (inactive)
10,Cc1cccc(N(C)C(=S)Oc2ccc3c(c2)CCC3)c1,87.7% (inactive)
11,CO/N=C(/C(=O)N[C@@H]1C(=O)N2C(C(=O)O)=C(Cn3nnc(C)n3)CS[C@H]12)c1csc(N)n1,-4.65% (inactive)
12,CC(=O)[C@H]1CC[C@H]2[C@@H]3C=CC4=CC(=O)CC[C@@]4(C)[C@@H]3CC[C@]12C,76% (inactive)
13,Cc1ccccc1C(=O)N1CC/C(=N\OS(=O)(=O)O)c2ccc(Cl)cc21,59.2% (inactive)
14,CN(C)C(=O)CNC(=O)Cc1ccccc1,-0.905% (inactive)
15,COC(=O)C1=C(C)NC(COC(N)=O)=C(C(=O)OC(C)C)C1c1cccc(Cl)c1Cl (stereo not given),161% (inactive)
16,OC1(c2ccc(Cl)c(C(F)(F)F)c2)CCN(CCCC(c2ccc(F)cc2)c2ccc(F)cc2)CC1,75.5% (inactive)

row,SMILES,"activity change, negative = thiol reactive"
1,CC(=O)OCC(=O)Nc1cc(C#N)cc(NC(=O)COC(C)=O)c1Cl,3.53% (inactive)
2,O=C1CC[C@H](C(=O)N2CCCCC2)N1,-3.87% (inactive)
3,O=C1[C@@H]2[C@H]3CC[C@H](C3)[C@@H]2C(=O)N1CCCCN1CCN(c2ncccn2)CC1,41.2% (inactive)
4,CCNC(=O)NCCCOc1cccc(CN2CCCCC2)c1,4.33% (inactive)
5,CC(=O)O[C@@H]1C(=O)O[C@@H]2[C@H]1OC(=O)[C@@H]2OC(C)=O,-4.07% (inactive)
6,CN1[C@@H]2CC[C@H]1CC(NC(=O)n1c(=O)[nH]c3ccccc31)C2 (stereo not given in full),15.7% (inactive)
7,CCCCNc1ccc(C(=O)OCCN(CC)CC)cc1,11.8% (inactive)
8,CC(=O)Nc1ccn(C2COC(COC(=O)c3ccccc3)O2)c(=O)n1 (stereo not given),44.2% (inactive)
9,O=C(NN1CCCC1)NS(=O)(=O)c1ccc(Cl)cc1,4.79% (inactive)
10,CCN1C(=O)c2ccccc2C1Nc1ccc(OCCN2CCCCC2)cc1 (stereo not given),30.5% (inactive)
11,O=C(O)Cc1ccccc1Oc1ccc(Cl)cc1Cl,2.05% (inactive)
12,COc1cc(NS(=O)(=O)c2ccc(N)cc2)nc(C)n1,1.03% (inactive)
13,CN1CCC(N(Cc2cccs2)c2ccccc2)CC1,24% (inactive)
14,CC1CN(c2cc3c(cc2F)c(=O)c(C(=O)O)cn3-c2ccc(F)cc2F)CCN1 (stereo not given),9.04% (inactive)
15,C=CCOc1cc(Cl)ccc1C(=O)NCCN(CC)CC,27.2% (inactive)
16,CC(C(O)c1ccccc1)N(C)CCOC(c1ccccc1)c1ccccc1 (stereo not given),1.42% (inactive)
